Bioassay records: PubChem, several laboratories
AMPAR-TARP mod: modulates AMPAR-stargazin complexes; O88602+P19491; HEK293 GluA2+stargazin, membrane potential dye (FDSS), glutamate EC50; hits were called plate by plate, in both directions; calls only at 30 µM; actives 3.5% (n = 40,000);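 active = any of four per-well response measures lying three or more SD from its plate-wide compound average, in either direction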
GIRK2 activator: GIRK2 channel activators by thallium flux | HEK293 GIRK2/NPY4 cells, thallium flux fluorescence | 34,000 tested, under 10 active | P48051 | activation (% efficacy), % for hits at 37.5 µM;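 active = primary screen hit, no activity in plain HEK293 cells, and in GIRK2-only cells above 5% efficacy rising with concentration; inactive = the rest, including fluorescent compounds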;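 also: efficacy is normalized control-subtracted fluorescence 15 s after thallium addition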
Target sequence (P48051 whole entry, looked up): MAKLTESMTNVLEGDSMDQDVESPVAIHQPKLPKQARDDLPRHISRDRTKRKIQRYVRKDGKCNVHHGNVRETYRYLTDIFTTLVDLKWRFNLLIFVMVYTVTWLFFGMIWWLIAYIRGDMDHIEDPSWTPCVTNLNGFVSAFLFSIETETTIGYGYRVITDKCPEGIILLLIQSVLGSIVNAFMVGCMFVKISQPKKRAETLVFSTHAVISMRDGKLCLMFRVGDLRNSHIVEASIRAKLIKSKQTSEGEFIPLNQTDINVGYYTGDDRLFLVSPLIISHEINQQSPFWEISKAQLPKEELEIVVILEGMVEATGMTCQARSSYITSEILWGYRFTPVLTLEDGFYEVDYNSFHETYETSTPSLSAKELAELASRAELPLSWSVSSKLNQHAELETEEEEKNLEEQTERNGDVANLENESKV
* hit, by the source's call; i = inactive; . = not tested or not shown; + = active, no number. The sample as a whole holds a higher share of hits than the screen did.

SMILES	AMPAR-TARP mod	GIRK2 activator
Cc1noc(CNC(=O)c2c(-c3ccccc3Cl)noc2C)n1	i	i
CC(Oc1ccccc1F)C(=O)NCCCn1nc(-c2ccco2)ccc1=O (stereo not drawn)	+	i
COc1ccc(C2c3cccn3CCN2C(=O)NC(C)(C)C)cc1 (stereo not drawn)	i	i
COCC(=O)N1CCCc2ccc(NC(=O)Nc3ccccc3C(F)(F)F)cc21	i	i
COc1cn(CC(=O)Nc2ccc(F)cc2)c(CSc2nccn2C)cc1=O	i	i
Cn1ccnc1N1CCN(CC(=O)Nc2ccc(C(F)(F)F)cc2)CC1	.	i
O=C(c1ccc([N+](=O)[O-])o1)N(CCN1CCOCC1)c1nc2c(F)cccc2s1	+	i
CCc1nc2ccccc2n1Cc1ccccc1OC	i	i
O=C(c1ccc(Br)o1)N(C(=O)N1CCCCC1)c1cccc(Cl)c1	i	i
O=C(COc1ccc(C(=O)c2ccccc2)cc1)NCCn1nc(-c2cccs2)ccc1=O	i	i
O=C(NCC1CCN(c2ncccn2)CC1)c1c(F)cccc1F	i	i
O=C(NCC(O)(c1cccs1)C1CC1)C1(c2ccc(Cl)cc2)CCCC1 (stereo not drawn)	i	i
O=C1SC(Nc2ccc(F)cc2)C(=O)N1c1ccc(F)cc1 (stereo not drawn)	i	i
CC(CCc1ccccc1)NC(=O)Cc1csc(Nc2ccccc2)n1 (stereo not drawn)	+	i
CCCCOC(=O)CCc1nc2ccccc2[nH]c1=O	i	.
COc1ccc(N2CCN(c3nc4c(c(=O)[nH]c(=O)n4C)n3Cc3ccc(F)cc3)CC2)cc1	i	.
Cc1cc(C)cc(OCC(O)CN2CCN(Cc3ccc4c(c3)OCO4)CC2)c1 (stereo not drawn)	i	.
O=C(Nc1nnc(-c2ccc(Br)s2)o1)c1cc(Cl)ccc1Cl	+	i
Cc1ccc(N2CC(c3nc4ccccc4n3Cc3ccc(F)cc3)CC2=O)cc1 (stereo not drawn)	i	.
O=C(NC12CC3CC(CC(C3)C1)C2)N1CCC(c2cccs2)CC1	+	i
COc1ccc(C)c2sc(N(CCN3CCOCC3)C(=O)c3ccc(C)cc3)nc12	i	.
COc1cccc(C(CNC(=O)Cc2cccc3ccccc23)N2CCOCC2)c1 (stereo not drawn)	i	.
COc1cccc(N2CC(c3nc4ccccc4n3CC(O)COc3c(C)cccc3C)CC2=O)c1 (stereo not drawn)	i	i
Cc1ccc(C)c(S(=O)(=O)N2CCCN(CCn3cccn3)CC2)c1	i	i
O=C(c1cccs1)N1CCC(c2nnc(-c3ccc(F)cc3)o2)CC1	i	i
SMILES	AMPAR-TARP mod	GIRK2 activator
O=C(Nc1c2c(nn1-c1ccc(F)cc1)CSC2)C(=O)N1CCCC1	+	.
COc1ccc(N2CC(NC(=O)c3ccccc3C(F)(F)F)CC2=O)cc1 (stereo not drawn)	+	.
CN1CCN(c2nc(Nc3cccc(O)c3)nc3ccccc23)CC1	+	.
O=C(NCC(O)C1CCCCC1)NC1CCCCC1 (stereo not drawn)	.	i
Cc1c(O)ccc2cc(S(=O)(=O)c3ccc(F)cc3)c(=O)oc12	+	.
O=C(Nc1ccc(F)c(F)c1)c1sccc1S(=O)(=O)N1CCN(c2ccccc2)CC1	+	i
CC(C)CS(=O)(=O)Nc1ccc2c(c1)N(C(=O)C(C)(C)C)CC2	i	i
Cc1cc(Nc2ccc3c(c2)OCO3)nc(-n2nc(C)cc2C)n1	i	i
CC(C)OC(=O)COc1ccc2c(=O)c(-c3ccccc3)coc2c1	i	.
COc1ccc(CNC(=O)C(=O)Nc2ccc(NC(C)=O)cc2)cc1	i	i
CC1=NN(c2ccccc2)C(=O)C1C(=O)c1cccc(F)c1 (stereo not drawn)	+	i
O=C(Nc1ccccc1Br)c1n[nH]nc1Nc1cccc(Cl)c1	i	i
COc1ccc(Nc2cc(C)nc(-n3cc([N+](=O)[O-])cn3)n2)cc1	i	i
CS(=O)(=O)c1ccc(CC(=O)Nc2ccccc2Oc2ccccc2)cc1	+	.
CCOC(=O)Cn1c(=O)c2c(nc3n(-c4ccccc4C)c(C)c(C)n23)n(C)c1=O	i	.
COCCn1c(C(=O)Nc2ccc(F)c(Cl)c2)cc2c(=O)n(C)c(=O)n(C)c21	+	i
COc1ccc(F)cc1S(=O)(=O)NCC1COC2(CCCCC2)O1 (stereo not drawn)	i	i
O=C(CN1N=NC2C(=O)N(c3ccc(Br)cc3)C(=O)C21)Nc1cccc(F)c1 (stereo not drawn)	i	i
O=C(Nc1cccnc1)c1ccc(S(=O)(=O)NCc2cccs2)o1	i	i
O=C(Nc1ccc2c(c1)CN(C(=O)c1ccco1)CC2)c1ccc2nsnc2c1	+	i
